Compounds with a hit are over-represented: about 6.9% of the library has one in this group of screens.
JMJD2A Tudor = qHTS Assay for Inhibitors of JMJD2A-Tudor Domain; AlphaScreen JMJD2A-Tudor / H3K4me3 peptide binding; AID 504339, 2011; Potency, µM (series often up to 114 µM), actives largely listed as inhibitors; Lysine-specific demethylase 4A (Homo sapiens), O75164; hit rate 4.4% among 390,000; further: nearly all actives have a fitted effect of over 50% in size
HP1b binding inh = HTS for Inhibitors of HP1-beta Chromodomain Interactions with Methylated Histone Tails; AlphaScreen HP1-beta / biotin-H3K9me3 peptide binding; hit rate 0.56% among 390,000; Potency, µM (series often up to 114 µM), usual class: inhibitors; Chromobox protein homolog 1 (Homo sapiens), P83916; further: nearly all actives have a fitted effect of over 70% in size
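Compound inhibition of the preformed complex between 50 nM HP1-beta and 50 nM biotinylated H3K9me3 peptide was read by AlphaScreen. Buffer was PBS pH 7.4 with 0.01% Tween-20. Incubations ran 30 min at room temperature, with 10 ug/mL donor/acceptor beads.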
L3MBTL1 block = qHTS Assay for the Inhibitors of L3MBTL1 | Lethal(3)malignant brain tumor-like protein 1 (Homo sapiens), Q9Y468 | AlphaScreen L3MBTL1–H3K9me1 peptide binding | Potency, µM (top dose mostly 57.1 µM), actives largely listed as inhibitors | hit rate 0.66% among 230,000; further: nearly all actives have a fitted effect of over 60% in size
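Displacement of a biotinylated histone H3(1-15) peptide monomethylated at Lys9 (75 nM) from L3MBTL1 (50 nM) was measured by AlphaScreen after a 30 min room-temperature compound incubation; cefsulodin titration served as intraplate control.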
VDR inh = Inhibitors of the vitamin D receptor (VDR): qHTS; Vitamin D3 receptor (Homo sapiens), P11473; VDR-SRC2-3 peptide fluorescence polarization, 2 h; Potency, µM, hits mostly inhibitors; hit rate 0.93% among 400,000; AID 504847, 2011
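Measured by FP: displacement of SRC2-3 coactivator peptide from VDR by library compounds, following a two-hour ambient incubation.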
PLK1 PBD block = qHTS for Inhibitors of PLK1-PDB (polo-like kinase 1 - polo-box domain): Primary Screen; Plk1 PBD binding of FITC phosphopeptide, fluorescence polarization; AID 720504, 2013; Potency, µM, actives largely listed as inhibitors; Serine/threonine-protein kinase PLK1 (Homo sapiens), P53350; hit rate 2.8% among 360,000; further: series mostly up to about 57 µM; nearly all actives have a fitted effect of over 65% in size
BAZ2B inh = qHTS Assay for Inhibitors of BAZ2B | Bromodomain adjacent to zinc finger domain protein 2B (Homo sapiens), Q9UIF8 | AlphaScreen BAZ2B-H3K14Ac peptide displacement | Potency, µM (titrated, usually from 114 µM), usual class: inhibitors | hit rate 4.4% among 360,000 | AID 504333, 2011; further: nearly all actives have a fitted effect of over 60% in size
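Complex of BAZ2B and biotin-H3K14Ac (50 nM apiece) forms over 30 min at RT, then faces library compounds up to 110 uM for another 30 min; AlphaScreen beads added, 20 min dark incubation, luminescence read.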
Of the large screens only hits and unclear results are named; the others gave an inactive call. The call rests on the fitted dose curve; in most records, active means well fitted curve in the direction sought with a large enough effect; inconclusive means small, poorly fitted or top-dose-only effect, or another doubt; inactive means no such curve, though single readings can be large; an effect the other way counts as inactive or inconclusive.

CCN(Cc1ccccc1)c1ccc(/C=N/N=C(N)N)cc1	JMJD2A Tudor 35µM, HP1b binding inh inconclusive, BAZ2B inh inconclusive
CCOC(=O)c1nn(-c2ccc(C)cc2)c(=O)c2c(N)scc12	JMJD2A Tudor inconclusive, VDR inh 13µM, BAZ2B inh inconclusive
c1coc(-c2nnc(NC3=NCCC3)o2)c1	none
COc1cc(-c2cc(C(=O)Nc3ccc(S(=O)(=O)Nc4ncccn4)cc3)c3ccccc3n2)cc(OC)c1OC	VDR inh inconclusive, PLK1 PBD block 27µM
CCC(=O)c1ccc(OCC(=O)N2CCCC2)c(OC)c1	L3MBTL1 block inconclusive, BAZ2B inh 50.1µM
CCCCC12CN3CC(C)(CN(C1)C3c1c[nH]c3ccccc13)C2=O (centres undefined)	none (no result: L3MBTL1 block, PLK1 PBD block)
Cc1c(O)nc(SCC(=O)Nc2ccc3c4c(cccc24)CC3)n(-c2ccc(F)cc2)c1=O	none
O=C(c1cc(-c2ccncc2)nc2ccc(Cl)cc12)N1CCN(Cc2ccc3c(c2)OCO3)CC1	JMJD2A Tudor inconclusive, BAZ2B inh 40µM
COCCCNC(=O)CC1C(=O)N(Cc2ccccc2)C(C)c2nc3ccccc3n21 (centres undefined)	none (no result: L3MBTL1 block, BAZ2B inh)
O=C(Nc1ccccc1)c1ccc[nH]1	JMJD2A Tudor inconclusive, VDR inh inconclusive, PLK1 PBD block 18.9µM
CCn1c(N)c(C(=O)NCc2ccco2)sc1=S	JMJD2A Tudor inconclusive, HP1b binding inh inconclusive, PLK1 PBD block 24µM, BAZ2B inh inconclusive
CC1CCCN(S(=O)(=O)c2ccc3c(c2)CCN3C(=O)C2CCC2)C1 (centres undefined)	none (no result: L3MBTL1 block)
Cc1ccc(C)c(OCC(=O)Nc2c(C)n(C)n(-c3ccccc3)c2=O)c1	none
CC(=O)Nc1ccc(SCC(=O)c2cc(C)n(-c3ccccc3)c2C)cc1	BAZ2B inh 45µM
Cc1cc2c(cc(C(=O)NCc3cccnc3)n2Cc2ccc(Cl)cc2)o1	JMJD2A Tudor 50µM, BAZ2B inh inconclusive
Cc1ccccc1C(=O)Nc1scc(-c2ccc(Br)cc2)c1C(=O)O	PLK1 PBD block 21µM (no result: L3MBTL1 block, BAZ2B inh)
Clc1ccc(OCCOCCNCc2ccccc2)cc1Cl	JMJD2A Tudor 25µM, BAZ2B inh inconclusive
COc1ccc(N)c2c1C(=O)c1ccccc1C2=O	JMJD2A Tudor 45µM, HP1b binding inh 45µM, VDR inh inconclusive, BAZ2B inh 32µM
Cc1cc(N2CCOCC2)ccc1/C=C1\NC(=O)N(CC(=O)Nc2ccc(F)cc2)C1=O	none
Cc1ccc(C)c(NC(=S)NC(NC(=O)Cc2ccccc2)C(Cl)(Cl)Cl)c1 (centres undefined)	PLK1 PBD block inconclusive (no result: L3MBTL1 block)
CC(NCCC(Cc1ccccc1)c1ccco1)c1ccccc1 (centres undefined)	PLK1 PBD block 30µM (no result: L3MBTL1 block)
CCN(C(=O)CSc1nnc(SC(C)C)s1)C1CCS(=O)(=O)C1 (centres undefined)	none
O=C(NC(=S)Nc1ccc(S(=O)(=O)Nc2ncccn2)cc1)c1ccc(Br)cc1	HP1b binding inh inconclusive, PLK1 PBD block 11µM
CC1CN(C(=O)N2CCC(C(=O)NCc3ccccc3F)CC2)c2cc(Cl)ccc2O1 (centres undefined)	BAZ2B inh inconclusive (no result: L3MBTL1 block, PLK1 PBD block)
Cc1ccc(C)c(N2C(=O)N(Cc3ccccc3C)c3ccccc3S2(=O)=O)c1	none (no result: L3MBTL1 block, PLK1 PBD block)
O=C(CSc1ccc(-c2ccccn2)nn1)c1ccccc1	JMJD2A Tudor 7.1µM, BAZ2B inh 3.5µM (no result: L3MBTL1 block)
COc1ccc(/C=N\Nc2ccc([N+](=O)[O-])cc2[N+](=O)[O-])c(C(=O)O)c1OC	JMJD2A Tudor 50µM, HP1b binding inh inconclusive
Cc1cc(NS(=O)(=O)c2ccccc2)ccc1NS(=O)(=O)c1ccccc1	none (no result: L3MBTL1 block, BAZ2B inh)
O=C1CCC(C(=O)NCc2cccnc2)N1 (centres undefined)	PLK1 PBD block 30µM
CC(=O)Nc1ccn(C2CC3OCC(NC(=O)C(Cc4ccccc4)NC(=O)OC(C)(C)C)C3O2)c(=O)n1 (centres undefined)	none (no result: L3MBTL1 block, PLK1 PBD block, BAZ2B inh)
Cc1ccc(C)c(N2CCN(C(=O)Cn3ncc4c(=O)oc5ccccc5c43)CC2)c1	none (no result: L3MBTL1 block, PLK1 PBD block, BAZ2B inh)
COc1ccc(Nc2nccc(NCCO)n2)cc1	none (no result: JMJD2A Tudor, HP1b binding inh, L3MBTL1 block, PLK1 PBD block, BAZ2B inh)
CN1c2ccccc2C(=O)N2CCc3c([nH]c4ccccc34)C21 (centres undefined)	none (no result: L3MBTL1 block, PLK1 PBD block, BAZ2B inh)
CCC(CC)NC(=O)c1cccc([N+](=O)[O-])c1C	none
CN(C)CCCNC(=O)N1c2ccccc2C=Cc2ccccc21	JMJD2A Tudor inconclusive, VDR inh inconclusive, PLK1 PBD block 27µM
CCCS(=O)(=O)NC(=O)C1(C)CCCN(C(=O)c2ccccc2F)C1 (centres undefined)	none (no result: JMJD2A Tudor, HP1b binding inh, L3MBTL1 block, VDR inh, BAZ2B inh)
CN(Cc1ccco1)c1cc(-c2ccoc2)ncn1	VDR inh 28.2µM (no result: JMJD2A Tudor, HP1b binding inh, L3MBTL1 block, PLK1 PBD block, BAZ2B inh)
O=C(CCSc1ccccc1)Nc1nccs1	none (no result: L3MBTL1 block)
O=C(NC(=S)Nc1ccc(S(=O)(=O)Nc2nccs2)cc1)c1ccccc1F	JMJD2A Tudor inconclusive, HP1b binding inh inconclusive, VDR inh inconclusive, PLK1 PBD block 15µM, BAZ2B inh inconclusive (no result: L3MBTL1 block)
COc1ccccc1OCC(=O)NCCSCc1ccccc1Cl	JMJD2A Tudor inconclusive, HP1b binding inh inconclusive, VDR inh inconclusive, PLK1 PBD block 27µM
